Measured values reported in article PMC9911399, “Two distinct binding modes provide the RNA-binding protein RbFox with extraordinary sequence specificity”.
Positions count from the first letter of the chain named. Over roughly 16,000 sequences, “ka relative to ugcaugu” has its median near 0.096; the highest 2% begin near 0.35. This is one part of a sample in which the highest values are shown more often than they occur.

T1: RBFOX1 RRM RbFoxmut (Fox-RRM*) (Homo sapiens, UniProt Q9NWB1 109-208, R118D;E147R;N151S;E152T)
T1 sequence: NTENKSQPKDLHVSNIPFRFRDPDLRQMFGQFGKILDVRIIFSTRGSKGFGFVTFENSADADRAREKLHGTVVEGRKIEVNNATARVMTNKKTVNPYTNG

B1: AGCUAUA (DNA:RNA)
RNA: GGGAGACCGGAAUUCAGAUUGUCCAGCUAUAUUAAAUCCCGUCGUAGCCACCA
DNA 1: CAATCTGAATTCCGGTCTCCC
DNA 2: TGGTGGCTACGACGGGATT
B2: AGUGGCA (DNA:RNA)
RNA: B1 RNA with C27U, U28G, A29G, U30C
DNA 1: CAATCTGAATTCCGGTCTCCC
DNA 2: TGGTGGCTACGACGGGATT
B3: CAAAUUG (DNA:RNA)
RNA: B1 RNA with A25C, G26A, C27A, U28A, A29U, A31G
DNA 1: CAATCTGAATTCCGGTCTCCC
DNA 2: TGGTGGCTACGACGGGATT
B4: GGGGGUG (DNA:RNA)
RNA: B1 RNA with A25G, C27G, U28G, A29G, A31G
DNA 1: CAATCTGAATTCCGGTCTCCC
DNA 2: TGGTGGCTACGACGGGATT
B5: GGGUGUC (DNA:RNA)
RNA: B1 RNA with A25G, C27G, A29G, A31C
DNA 1: CAATCTGAATTCCGGTCTCCC
DNA 2: TGGTGGCTACGACGGGATT
B6: GGGGGUC (DNA:RNA)
RNA: B1 RNA with A25G, C27G, U28G, A29G, A31C
DNA 1: CAATCTGAATTCCGGTCTCCC
DNA 2: TGGTGGCTACGACGGGATT
B7: CCGGGUG (DNA:RNA)
RNA: B1 RNA with A25C, G26C, C27G, U28G, A29G, A31G
DNA 1: CAATCTGAATTCCGGTCTCCC
DNA 2: TGGTGGCTACGACGGGATT
B8: GGGUGUG (DNA:RNA)
RNA: B1 RNA with A25G, C27G, A29G, A31G
DNA 1: CAATCTGAATTCCGGTCTCCC
DNA 2: TGGTGGCTACGACGGGATT
B9: GCGGGUG (DNA:RNA)
RNA: B1 RNA with A25G, G26C, C27G, U28G, A29G, A31G
DNA 1: CAATCTGAATTCCGGTCTCCC
DNA 2: TGGTGGCTACGACGGGATT
B10: GGUCUGG (DNA:RNA)
RNA: B1 RNA with A25G, C27U, U28C, A29U, U30G, A31G
DNA 1: CAATCTGAATTCCGGTCTCCC
DNA 2: TGGTGGCTACGACGGGATT
B11: ACUUCCA (DNA:RNA)
RNA: B1 RNA with G26C, C27U, A29C, U30C
DNA 1: CAATCTGAATTCCGGTCTCCC
DNA 2: TGGTGGCTACGACGGGATT
B12: CCAGGGC (DNA:RNA)
RNA: GGGAGACCGGAAUUCAGAUUGUCCCCAGGGCUUAAAUCCCGUCGUAGCCACCA
DNA 1: CAATCTGAATTCCGGTCTCCC
DNA 2: TGGTGGCTACGACGGGATT
B13: AGUUAUG (DNA:RNA)
RNA: B1 RNA with C27U, A31G
DNA 1: CAATCTGAATTCCGGTCTCCC
DNA 2: TGGTGGCTACGACGGGATT
B14: ACCUUAA (DNA:RNA)
RNA: B1 RNA with G26C, A29U, U30A
DNA 1: CAATCTGAATTCCGGTCTCCC
DNA 2: TGGTGGCTACGACGGGATT
B15: CCCGCAU (DNA:RNA)
RNA: B12 RNA with A27C, G29C, G30A, C31U
DNA 1: CAATCTGAATTCCGGTCTCCC
DNA 2: TGGTGGCTACGACGGGATT
B16: CUUCACC (DNA:RNA)
RNA: B12 RNA with C26U, A27U, G28C, G29A, G30C
DNA 1: CAATCTGAATTCCGGTCTCCC
DNA 2: TGGTGGCTACGACGGGATT
B17: CGAGUAU (DNA:RNA)
RNA: B12 RNA with C26G, G29U, G30A, C31U
DNA 1: CAATCTGAATTCCGGTCTCCC
DNA 2: TGGTGGCTACGACGGGATT
B18: UGGUUUG (DNA:RNA)
RNA: B1 RNA with A25U, C27G, A29U, A31G
DNA 1: CAATCTGAATTCCGGTCTCCC
DNA 2: TGGTGGCTACGACGGGATT
B19: UGGUGGU (DNA:RNA)
RNA: B1 RNA with A25U, C27G, A29G, U30G, A31U
DNA 1: CAATCTGAATTCCGGTCTCCC
DNA 2: TGGTGGCTACGACGGGATT
B20: UGGUUUC (DNA:RNA)
RNA: B1 RNA with A25U, C27G, A29U, A31C
DNA 1: CAATCTGAATTCCGGTCTCCC
DNA 2: TGGTGGCTACGACGGGATT
B21: CUGGUUG (DNA:RNA)
RNA: B12 RNA with C26U, A27G, G29U, G30U, C31G
DNA 1: CAATCTGAATTCCGGTCTCCC
DNA 2: TGGTGGCTACGACGGGATT
B22: UGGUUUU (DNA:RNA)
RNA: B1 RNA with A25U, C27G, A29U, A31U
DNA 1: CAATCTGAATTCCGGTCTCCC
DNA 2: TGGTGGCTACGACGGGATT
B23: UGGUUGG (DNA:RNA)
RNA: B1 RNA with A25U, C27G, A29U, U30G, A31G
DNA 1: CAATCTGAATTCCGGTCTCCC
DNA 2: TGGTGGCTACGACGGGATT
B24: GUCCUGG (DNA:RNA)
RNA: B1 RNA with A25G, G26U, U28C, A29U, U30G, A31G
DNA 1: CAATCTGAATTCCGGTCTCCC
DNA 2: TGGTGGCTACGACGGGATT
B25: CCCCUGG (DNA:RNA)
RNA: B12 RNA with A27C, G28C, G29U, C31G
DNA 1: CAATCTGAATTCCGGTCTCCC
DNA 2: TGGTGGCTACGACGGGATT
B26: UGUUUGG (DNA:RNA)
RNA: B1 RNA with A25U, C27U, A29U, U30G, A31G
DNA 1: CAATCTGAATTCCGGTCTCCC
DNA 2: TGGTGGCTACGACGGGATT
B27: UGGUUCC (DNA:RNA)
RNA: B1 RNA with A25U, C27G, A29U, U30C, A31C
DNA 1: CAATCTGAATTCCGGTCTCCC
DNA 2: TGGTGGCTACGACGGGATT
B28: UGGUUGU (DNA:RNA)
RNA: B1 RNA with A25U, C27G, A29U, U30G, A31U
DNA 1: CAATCTGAATTCCGGTCTCCC
DNA 2: TGGTGGCTACGACGGGATT
B29: UGGUUCG (DNA:RNA)
RNA: B1 RNA with A25U, C27G, A29U, U30C, A31G
DNA 1: CAATCTGAATTCCGGTCTCCC
DNA 2: TGGTGGCTACGACGGGATT

These binders were tested against T1, RBFOX1 RRM RbFoxmut (Fox-RRM*) (assay: EMSA; HiTS-Eq, 1 nM pool, 10 min; buffer printed only for the single-RNA assays: 10 mM Tris pH 7.5, 150 mM NaCl, 3.4 mM EDTA, 0.001% NP-40, 30 C). Conditions: tags: His6 N-terminal (pET28a); label: 5' 32P.
Outline: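 Purified wild-type or mutant RbFox RRM at increasing concentrations was equilibrated with 1 nM of 5′-radiolabelled RNA carrying 7 randomized nucleotides for 10 min in 50 µL. Unbound RNA was separated by 8% native PAGE and sequenced. Relative association constants came from read-count changes of each RNA species compared with the control reaction, normalised to the cognate motif.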

Row | Binder | binding signal
1 | B1 | 0.14 KA relative to UGCAUGU
2 | B2 | 0.144 KA relative to UGCAUGU
3 | B3 | 0.117 KA relative to UGCAUGU
4 | B4 | 0.289 KA relative to UGCAUGU
5 | B5 | 0.368 KA relative to UGCAUGU
6 | B6 | 0.201 KA relative to UGCAUGU
7 | B7 | 0.163 KA relative to UGCAUGU
8 | B8 | 0.441 KA relative to UGCAUGU
9 | B9 | 0.194 KA relative to UGCAUGU
10 | B10 | 0.153 KA relative to UGCAUGU
11 | B11 | 0.0542 KA relative to UGCAUGU
12 | B12 | 0.102 KA relative to UGCAUGU
13 | B13 | 0.28 KA relative to UGCAUGU
14 | B14 | 0.129 KA relative to UGCAUGU
15 | B15 | 0.0703 KA relative to UGCAUGU
16 | B16 | 0.0684 KA relative to UGCAUGU
17 | B17 | 0.143 KA relative to UGCAUGU
18 | B18 | 0.874 KA relative to UGCAUGU
19 | B19 | 0.161 KA relative to UGCAUGU
20 | B20 | 0.183 KA relative to UGCAUGU
21 | B21 | 0.458 KA relative to UGCAUGU
22 | B22 | 0.0956 KA relative to UGCAUGU
23 | B23 | 0.309 KA relative to UGCAUGU
24 | B24 | 0.075 KA relative to UGCAUGU
25 | B25 | 0.0629 KA relative to UGCAUGU
26 | B26 | 0.302 KA relative to UGCAUGU
27 | B27 | 0.157 KA relative to UGCAUGU
28 | B28 | 0.396 KA relative to UGCAUGU
29 | B29 | 0.492 KA relative to UGCAUGU
